From PubChem BioAssay
A number with no mark means an inactive call. Active and inactive are the calls of the source. Unless noted, no stated cut-off is given here; in the data, active means inhibition above about 44%; inactive means the rest.

Key:
[1] = StAR promoter reporter inhibitors, counter-screen for LRH-1 inverse agonist project, cell-based, luminescence, high throughput (AID 651611; in the data active means inhibition above about 28%); settings: StAR promoter luciferase reporter counterscreen, at 3.6 µM, active compounds read high
[2] = biological target: Nuclear receptor subfamily 5 group A member 2 (Homo sapiens) (UniProt O00482); assay: NR5A2 activity suppression in reporter cells – cell-based, luminescence, confirmation (AID 651613; in the data active means inhibition above about 42%;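 further: HEK293T cells co-transfected with LRH-1 and StAR promoter luciferase reporter; 0% = vehicle wells and 100% = parental cells lacking receptor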); settings: cell-based LRH-1 luciferase reporter, inverse agonism; at 3.6 µM; active compounds read high
Nuclear receptor subfamily 5 group A member 2 (Homo sapiens), sequence (O00482 whole entry, looked up): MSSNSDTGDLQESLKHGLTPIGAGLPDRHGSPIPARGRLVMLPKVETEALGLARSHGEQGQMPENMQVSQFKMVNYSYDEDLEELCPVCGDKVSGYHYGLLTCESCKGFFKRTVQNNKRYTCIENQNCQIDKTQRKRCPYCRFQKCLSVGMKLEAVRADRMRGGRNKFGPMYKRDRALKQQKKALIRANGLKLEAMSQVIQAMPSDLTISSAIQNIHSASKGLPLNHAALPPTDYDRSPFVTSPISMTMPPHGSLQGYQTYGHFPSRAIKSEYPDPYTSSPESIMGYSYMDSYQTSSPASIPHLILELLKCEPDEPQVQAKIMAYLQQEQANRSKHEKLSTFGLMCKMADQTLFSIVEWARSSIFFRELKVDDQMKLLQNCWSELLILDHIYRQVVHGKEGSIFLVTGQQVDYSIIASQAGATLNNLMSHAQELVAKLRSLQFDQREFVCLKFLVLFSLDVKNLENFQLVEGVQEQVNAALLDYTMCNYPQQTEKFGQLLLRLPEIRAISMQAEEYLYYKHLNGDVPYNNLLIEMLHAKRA

[3] = biological target: Steroidogenic factor 1 (Homo sapiens) (UniProt Q13285); assay: inverse agonism at SF1 nuclear receptor – cell-based, luminescence, high throughput, counter-screen for LRH-1 inverse agonist project (AID 651614); settings: cell-based SF1 luciferase reporter, at 3.6 µM, active compounds read high;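 further: cells cotransfected with StAR promoter reporter and SF1 expression vector; 0% = vehicle on cells with receptor and 100% = vehicle on cells lacking receptor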
Steroidogenic factor 1 (Homo sapiens), sequence (Q13285 whole entry, looked up, the tested form may be a part): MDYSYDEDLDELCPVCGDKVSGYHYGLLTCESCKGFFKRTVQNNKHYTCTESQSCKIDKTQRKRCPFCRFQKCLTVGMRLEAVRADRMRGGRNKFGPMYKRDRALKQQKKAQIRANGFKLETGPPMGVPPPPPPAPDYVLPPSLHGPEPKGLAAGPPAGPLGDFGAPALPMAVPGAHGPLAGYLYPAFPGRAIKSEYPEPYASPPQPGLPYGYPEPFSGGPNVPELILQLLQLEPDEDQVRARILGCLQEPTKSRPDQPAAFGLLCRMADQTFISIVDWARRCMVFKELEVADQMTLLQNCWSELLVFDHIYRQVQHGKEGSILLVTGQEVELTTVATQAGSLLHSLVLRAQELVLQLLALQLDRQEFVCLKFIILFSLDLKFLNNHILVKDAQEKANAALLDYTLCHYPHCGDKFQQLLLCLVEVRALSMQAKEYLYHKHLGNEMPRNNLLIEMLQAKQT

[4] = compounds suppressing VP16-driven luciferase signal – cell-based, luminescence, high throughput, counter-screen for LRH-1 inverse agonist project (AID 651615; in the data active means inhibition above about 33%); settings: Gal4-VP16 luciferase reporter cells, at 3.6 µM, active compounds read high

Structure (SMILES)	inhibition [1]	inhibition [2]	inhibition [3]	inhibition [4]
CC1(C)CC(=O)C=C(c2cccs2)C1	0.35%	47.2% (active)	57.8% (active)	6.36%
COc1ccccc1Nc1nc(NCCCCO)nc(N2CCCC2)n1	10.5%	30.2%	38.3%	5.34%
O=C(Cc1ccccc1)N/N=C/c1ccc([N+](=O)[O-])s1	2.21%	60% (active)	62.1% (active)	-9.91%
Cc1nn(Cc2ccc(Cl)cc2)c(C)c1NC(=O)c1ccc([N+](=O)[O-])cc1	36.1% (active)	55.9% (active)	50% (active)	-3.45%
O=C(Nc1ccc(S(=O)(=O)N2CCOCC2)cc1)c1ccc([N+](=O)[O-])o1	17.6%	57.5% (active)	65.2% (active)	-5.86%
O=C1C=C(c2ccccc2)OC2(CCCC2)O1	19.8%	67.3% (active)	61.2% (active)	-4.15%
Cc1nnsc1C(=O)NC1CCCc2c1cnn2-c1ccc(F)cc1F (centres undefined)	19.6%	59.4% (active)	55.4% (active)	55.9% (active)
COc1ccc(N=C2NN=C(c3c(C)[nH]c4ccccc34)CS2)cc1	-7.38%	43.1% (active)	32.1%	-7.14%
CCn1c(CN2CCN(c3ccc(Cl)cc3)CC2)nc2ccccc21	2.05%	46% (active)	36.1%	7.76%
Cc1ccc2cccc(OCC(=O)NCCC3=CCCCC3)c2n1	8.76%	61.1% (active)	58.1% (active)	-3.55%
COC(=O)c1c(NC(=O)c2cccc(N3C(=O)CCC3=O)c2)sc2c1CCN(C(C)=O)C2	19.6%	65.5% (active)	49.8% (active)	-30.4%
C/C(=N/N1CCN(Cc2cccc3ccccc23)CC1)c1cccnc1	-12%	-17.6%	-2.52%	-2.08%
O=C(NC(NNc1ccc([N+](=O)[O-])cc1)(C(F)(F)F)C(F)(F)F)c1ccccc1Cl	7.51%	18.4%	34.1%	5.04%
COc1ccc(-c2nn(C)c(=O)c3ccccc23)cc1NS(C)(=O)=O	49.6% (active)	53.6% (active)	41.2%	-52.2%
COc1cc(-c2noc(C)c2/C=C/c2ccc(N)cc2)cc(OC)c1OC	64.6% (active)	38.5%	55.2% (active)	-29.3%
Cc1no[n+]([O-])c1COc1ccccc1/C=N/n1nnnc1N	7.3%	48.8% (active)	43% (active)	-13.9%
CC1CCC2(CC1)NC(=O)N(CC(=O)Nc1ccc3c(c1)CCC3)C2=O (centres undefined)	39.1% (active)	49.1% (active)	48.9% (active)	12.8%
O=C(Nc1nc2c(Cl)cccc2s1)c1ccc([N+](=O)[O-])o1	10.3%	65.3% (active)	62.2% (active)	-6.76%
O=C(C(Cl)c1ccccc1)N1CCCC1 (centres undefined)	7.29%	51.5% (active)	44.9% (active)	-16.8%
O=C(c1c(F)c(F)c(F)c(F)c1F)N1CCN(c2cccc(C(F)(F)F)c2)CC1	7.83%	49.5% (active)	44% (active)	11.4%
COc1ccc(-c2c(-c3ccccc3)c(C(=O)C(=O)NCCCN(C)C)n3ccc4cc(OC)c(OC)cc4c23)cc1OC	20.4%	40.9%	32.1%	2.99%
Cc1cccc(C)c1NC(=O)C(c1ccc(C(F)(F)F)cc1)n1c(=O)c(-c2cc3ccccc3[nH]2)nc2ccccc21 (centres undefined)	13.9%	23.7%	24.7%	7.59%
COc1ccc(CC(=O)Nc2ccncc2Cl)cc1	7.9%	57.3% (active)	49.8% (active)	43% (active)
O=C1C=C(NCCc2ccccc2)C2(CCCCC2)O1	3.62%	59.9% (active)	49.5% (active)	-3.99%
COc1ccc(NC(=O)CSc2ncnc3[nH]ncc23)cc1	7.25%	60.5% (active)	54.4% (active)	-6.96%
COc1ccc2nc(N3CCC(O)CC3)c(C#N)cc2c1	-24.2%	43.6% (active)	44.9% (active)	-30.6%
